# From PubChem
# Hits are enriched below; roughly 8.9% of the tested compounds scored in any of these assays.
# DRD3 agonist = activates the human D3 dopamine receptor | max activation, % | 0.58% of 410,000 active | D3R DiscoveRx beta-arrestin cells, luminescence, 90 min | P35462; in the data active = max activation above about 30%
# Target sequence (P35462 whole entry, looked up): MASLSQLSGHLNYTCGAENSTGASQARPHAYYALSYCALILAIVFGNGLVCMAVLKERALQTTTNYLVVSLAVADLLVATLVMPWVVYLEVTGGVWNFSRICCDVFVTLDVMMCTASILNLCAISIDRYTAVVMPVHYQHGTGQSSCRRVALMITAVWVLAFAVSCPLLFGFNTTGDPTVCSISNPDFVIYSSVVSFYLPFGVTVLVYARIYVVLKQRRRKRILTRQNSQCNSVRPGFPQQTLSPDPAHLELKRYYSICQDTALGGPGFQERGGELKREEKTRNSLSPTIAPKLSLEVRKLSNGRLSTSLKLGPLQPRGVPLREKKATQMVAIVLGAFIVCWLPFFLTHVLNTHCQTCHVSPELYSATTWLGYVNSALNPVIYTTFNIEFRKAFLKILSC
#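 Cells at 1500/well, incubated overnight, then treated with pinned compounds (dopamine as control) for 90 min at 37 degrees C. DiscoveRx reagent added for 30 - 60 minutes at room temperature; luminescence read.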
# KB-3-1 cytotox = kills parental KB-3-1 adenocarcinoma cells. KB-3-1 viability, CellTiter-Glo ATP luminescence, 72 h. Potency, µM (doses to about 46.1 µM), most hits filed as cytotoxic. 1.4% of 400,000 active; also: nearly all actives have a fitted effect of over 60% in size
#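 Using CellTiter-Glo luminescence, growth of non-resistant KB-3-1 adenocarcinoma cells is assessed 72 h after pin-tool compound addition at 37 °C. Normalized responses across the concentration series yield fitted curves.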
# MCF10A rereplic = induces DNA re-replication in MCF 10a normal breast cells. MCF 10A DNA re-replication, Hoechst nuclear intensity, 48 h. Potency, µM (doses to about 46.1 µM), actives largely listed as activators. 2.9% of 350,000 active. AID 624296; also: nearly all actives have a fitted effect of over 50% in size
# KB-V1 cytotox = KB-V1 MDR subline cytotoxicity; AID 1347076; KB-V1 MDR cells viability, CellTiter-Glo, 72 h; Potency, µM (doses to about 46.1 µM), hits mostly cytotoxic; 3.4% of 400,000 active; also: nearly all actives have a fitted effect of over 60% in size
#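 Potencies derive from concentration-effect curves fitted to normalized luminescence (CellTiter-Glo) of KB-V1 cells treated for 72 h at 37 degrees C in phenol-red-free DMEM containing 10% FBS.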
# SW480 rereplic = induces DNA re-replication in SW480 colon adenocarcinoma cells; SW480 DNA re-replication, Hoechst DNA content imaging, 48 h; Potency, µM (doses to about 46.1 µM), usual class: activators; 1.8% of 340,000 active; AID 624297; also: nearly all actives have a fitted effect of over 55% in size
#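 Compounds, transferred as 23 nL by pin tool, were incubated with cells for 48 hr; DNA content per nucleus was then quantified by Hoechst staining and fluorescence plate imaging.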
# D3 antag = D3 dopamine receptor (human) antagonism. max response, negative = inhibition, %. 2.5% of 360,000 active. P35462. D3R cells, DiscoveRx beta-arrestin luminescence, antagonist mode; stronger effect = lower value; in the data active = max response below about -50%; inconclusive = no clear call, values can overlap the other calls
#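 Cells plated overnight at 1500 cells/well, then exposed to library compounds with dopamine controls for 90 minutes at 37 degrees C. DiscoveRx reagent added for 30–60 minutes at room temperature; luminescence read, quantitative HTS format.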
# Numbers stand for hits; . = inactive; ? = inconclusive; / = no result given; ! = not confirmed by another sample. Unless noted, calls follow the shape of the dose curve; as a rule, active = well fitted curve in the direction sought with a large enough effect; inconclusive = small, poorly fitted or top-dose-only effect, or another doubt; inactive = no such curve, though single readings can be large; an effect the other way counts as inactive or inconclusive.
SMILES,DRD3 agonist,KB-3-1 cytotox,MCF10A rereplic,KB-V1 cytotox,SW480 rereplic,D3 antag
O=C(CSc1n[nH]c(-c2ccccn2)n1)Nc1ccc(Cl)cc1,.,?,.,.,9.2µM,.
O=C(/C=C/c1ccc([N+](=O)[O-])cc1)OCC(=O)N1CCOCC1,.,/,18.4µM,/,.,.
CCN(CC)c1ccc(/C=C(\C#N)C(N)=O)cc1,.,.,.,.,.,.
Cc1nnc(SCCn2c(N3CC(C)CC(C)C3)nc3c2c(=O)n(C)c(=O)n3C)s1 (centres undefined),.,.,.,21µM,.,.
Cc1c(NS(=O)(=O)c2ccc(NCCN3CCOCC3)c([N+](=O)[O-])c2)c(=O)n(-c2ccccc2)n1C,.,.,.,?,.,.
CC(=O)Oc1ccc2c(c1)OC(c1ccccc1)CC21CC(C)(C)NC(=S)N1 (centres undefined),.,.,.,?,.,.
COc1ccc(NC(=O)C2CCCN(C(=O)Nc3ccc(OC)cc3)C2)cc1 (centres undefined),.,?,.,.,.,.
O=C(CCS(=O)(=O)c1ccc(F)cc1)Nc1nc(-c2ccncc2)cs1,.,.,18.4µM,.,?,.
CCOc1cc(CNC(=O)c2ccc(Cn3c(=O)c4cccn4c4cccnc43)cc2)ccc1OC,.,/,/,/,/,/
CCOc1ccc(N(CC(=O)NCc2ccccc2)C(=O)Cn2nnc(-c3ccc(C)o3)n2)cc1,.,.,.,.,.,.
CC(C)(C)NC[C@H](O)CSc1nc(-c2ccc(C(N)=O)s2)cs1,/,/,.,/,.,/
Oc1c(CN2CCCCC2)ccc2cccnc12,.,?,.,?,5.17µM,?
COc1cc2c(NC3CCN(C)CC3)nc(N3CCCN(C)CC3)nc2cc1OCC1CCNCC1,/,.,/,?,/,/
CC(C)OC(=O)c1cn(-c2ccccc2)nc1-c1ccc2c(c1)OCCO2,.,.,?,7.31µM,.,.
CCOc1ccc(CC(=O)Nc2c(C(=O)c3ccccc3)oc3ccc(Cl)cc23)cc1OCC,.,.,/,.,/,/
Cn1c(/C=C/c2ccc([N+](=O)[O-])o2)nc2ccccc2c1=O,.,1.84µM,5.17µM,?,1.84µM,.
COc1ccccc1NC(=O)N1CCN(c2ccccn2)CC1,.,.,.,.,.,.
Cc1ccc2nc(SCc3nc4cc(Cl)ccc4c(=O)[nH]3)[nH]c2c1,.,.,?,.,.,.
CCOc1ccc(CCNC(=O)c2cccc(-n3cnnn3)c2)cc1OCC,.,.,.,18µM,.,.
COc1cccc(-c2cc(C(=O)NCc3ccccc3)no2)c1,.,.,/,.,/,/
Cc1nc(-c2cccnc2)sc1C(=O)Nc1ccc(Cl)cc1,.,.,.,18.4µM,.,.
CN(CC(=O)Nc1cccc(F)c1)C(=O)CCSc1ccc(F)cc1,.,8.2µM,?,?,.,.
CNc1cncc(-c2cc(C)c(O)c(C)c2)n1,76,?,/,?,/,.
CCCCOc1ccc(-c2nonc2NC(=O)c2ccco2)cc1,.,.,/,.,/,/
O=[N+]([O-])c1cc(S(=O)(=O)C(F)(F)F)ccc1Sc1nc2ccccc2s1,.,3.3µM,?,?,13µM,-95
SMILES,DRD3 agonist,KB-3-1 cytotox,MCF10A rereplic,KB-V1 cytotox,SW480 rereplic,D3 antag
CNS(=O)(=O)c1cn(CC(=O)N2CCN(c3ccc(C)cc3C)CC2)cc1S(=O)(=O)NC,.,.,/,.,/,/
O=S(=O)(CCOc1ccccc1)c1nc2ccccc2[nH]1,.,?,5.8µM,.,.,.
Cc1cccc(NCC(=O)N/N=C/c2cccc(Br)c2)c1,.,.,.,?,.,.
Cc1ccc(NC(=S)NNc2ccc([N+](=O)[O-])cc2S(=O)(=O)Nc2ccccc2C(=O)O)cc1C,.,.,?,.,.,.
NC1=NC(=O)/C(=C/c2ccccc2OCC(=O)Nc2ccc(F)cc2)S1,.,.,.,.,.,.
CCOc1cc(CN2CCN(c3cccc(C(F)(F)F)c3)CC2)ccc1O,.,.,.,16µM,.,-86
COc1ccc(NC(=O)c2sc3nc(-c4cccnc4)ccc3c2N)cc1OC,.,.,14.6µM,.,?,.
Cc1nc2nc(CNC(=O)OC(C)(C)C)nn2c(C)c1CCC(=O)NCc1ccccc1Cl,.,.,/,?,/,/
CCOC(=O)c1oc2ccc(S(=O)(=O)Nc3ccc4c(c3)n(C)c(=O)n4C)cc2c1C,32,?,.,?,.,.
COc1cccc2c1[C@@H]1CN(CCCCn3c(=O)[nH]c4c(sc5ncc(-c6ccccc6)nc54)c3=O)C[C@@H]1CO2,.,.,?,.,.,-99
CCCOc1cccc(C2c3c(oc4ccc(F)cc4c3=O)C(=O)N2CCc2ccc(OC)cc2)c1 (centres undefined),.,.,/,.,/,/
COc1cc(NC2CCCCC2O)c2nc(-c3ccc(Cl)cc3)ccc2c1 (centres undefined),.,?,13µM,?,13µM,.
COCCNC(=S)NC(=O)CC12CC3CC(CC(C3)C1)C2,.,.,.,16µM,.,.
CCn1c(N2CCN(CC(=O)c3c(C)n(C)c4ccccc34)CC2)nc2c1c(=O)[nH]c(=O)n2C,.,.,.,.,?,.
CC(C)(C)c1csc(NC(=O)CCS(=O)(=O)c2ccc(F)cc2)n1,.,.,/,.,/,.
COc1ccc(S(=O)(=O)N2CCOC23CCN(S(C)(=O)=O)CC3)cc1,.,.,.,.,5.2µM,.
O=C(COc1ccccc1)Nc1cccc(-c2nc3cc4ccccc4cc3[nH]2)c1,.,?,14.6µM,9.2µM,?,.
C=C[C@@]1(C)CC(=O)[C@]2(O)[C@@]3(C)[C@@H](O)CCC(C)(C)[C@@H]3[C@H](O)[C@H](OC(C)=O)[C@@]2(C)O1,36!,.,.,.,.,.
COC(=O)CSc1ncnc2c1sc1nc(N3CCOCC3)c3c(c12)CCCC3,.,.,?,.,.,.
O=C(NCc1cccnc1)NC1(C(F)(F)F)Oc2ccc(Cl)cc2O1 (centres undefined),.,?,.,3.3µM,.,.
COc1cc(C(=O)Nc2nccs2)ccc1OCc1c(C)noc1C,.,.,?,.,.,.
O=C(Cn1nc(N2CCN(c3ccccc3)CC2)ccc1=O)NCc1ccccc1F,.,?,/,.,/,/
Cc1c(C(=O)N/N=C/c2ccccc2)[nH]c2ccc(Cl)cc12,.,?,14.6µM,.,20.6µM,.
COc1ccccc1CNS(=O)(=O)c1c(C)nc2sc(C)cn2c1=O,.,.,/,.,/,/
